The source of these data is PubChem BioAssay (NCI).

Compounds without any hit were thinned out: in the full panel of roughly 83,000, 20% have a hit.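 Assay: single dose, 48 h. Readout: percent growth (0 = no net growth; negative = cell death). Active: <10.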 A number with no mark means an inactive call. The source made the active and inactive calls.

For the assay, the system named is PC-3 prostate. Description: NCI-60 one-dose screen, 48 h (100 = growth as untreated, 0 = no growth, -100 = all killed). Conditions: 10 µM unless noted. How it is done: Growth inhibition of the PC-3 human tumor cell line is measured as a screen for anti-cancer activity. Cells are grown in 96 well plates and exposed to the test compound for 48 hours. Compounds are tested at a single concentration, which is 10^-5 M for most compounds. The reported endpoint is percent growth (GI% or GIPRCNT), where numbers from 0 - 100% represent growth inhibition, and numbers from -100% - 0 represent cell death. For example, a value of 40 represents 60% growth inhibition. A value of 0 means no net growth occurred over the course of the experiment. A value of -40 indicates 40% of cells at the beginning of the experiment died by the end of the experiment. A value of -100 means all cells are dead at the end of the experiment.
NCI-60 Human Tumor Cell Lines Screen was performed using the standard one-dose NCI protocol, which is described in more detail at https://dtp.cancer.gov/discovery_development/nci-60/default.htm.
Compounds with GIPRCNT values below 10 were considered active. Activity score was based on GIPRCNT using the following formula: […]
Score is 0 for GIPRCNT values of 100 or above, 50 for GIPRCNT values of 0, and 100 for GIPRCNT values of -100.
Take `CCCCNc1ccc2c3c1cccc3c(=O)n1c3ccccc3nc21`: the growth was 85.5%.

Regarding `CCOC(=O)/C=C/C(=O)[C@H](CC(C)C)NC(=O)[C@H](Cc1ccccc1)NC(=O)OCc1ccccc1`, the growth was 68.3%. For `NS(=O)(=O)N(c1cc(C(F)(F)F)cc(C(F)(F)F)c1)C1CCN(Cc2ccc(F)cc2)CC1` the value was 34.2%; for `O=C1/C(=C\c2cn(C(=O)c3ccc(Cl)cc3)c3ccccc23)c2ccccc2N1c1c(Cl)cccc1Cl`, 71.9%. Under `CCCCCCCCCCCCCC(=O)C(C)N` (stereo not given) stands 3.08% (active). Consider `CC(C)n1cc2c(N)ncnc2n1`, for which the growth was 106%.

With `CCCCCCCCCCNC(=O)CCl`, the growth was 66.1%. Under `Nc1cc2ccncc2c2ccccc12` stands 83.1%; under `O=C1C=CC(=O)c2c1nc1n2CCCC1`, 89.7%. As for `CCOC(=O)c1ccc2c(c1)nc(/C=C/c1ccc(Cl)cc1)n2-c1cc(C(C)(C)C)[nH]n1`, the growth is 62.1%.

Consider `COc1c(Cl)cc(Cl)cc1Cl`, for which the growth is 111%. For `C=C1C(=O)O[C@H]2[C@H]1CC/C(Cn1cc(Cn3ccc4ccccc43)nn1)=C\CC[C@@]1(C)O[C@@H]21` the value was 40.8%; for `COc1cccc(/C=C\C(=O)c2ccccc2)c1`, 63.5%. Under `COc1cccc(-n2cc(-c3nc(Nc4cc(C)[nH]n4)c4ccccc4n3)nn2)c1` stands 55.3%. Under `O=C(O)c1ccc(=O)[nH]n1` stands 103%; under `Nc1cc2nc3ccccc3sc-2cc1=O`, 50.8%; under `ClC1=C2NC=NC2n2c(nnc2-c2ccc(Cl)cc2)N1` (stereo not given), 89.9%. With `CC1=CC(=O)CC(C)(C)[C@@]1(O)/C=C/[C@@H](C)O`, the growth was 101%.

As to `COc1cccc(/C=C2/C(=O)N(Cc3ccco3)SC2=S)c1OC`, the growth was 103%.

For `COc1cccc(-c2nc3sccn3c2-c2ccnc(NCCCNS(=O)(=O)c3ccccc3)c2)c1`, the growth was 15.9%.

For `C=C1CC[C@@H]2[C@](C)(COC(C)=O)[C@H](OC(C)=O)CC[C@@]2(C)[C@@H]1CC(Nc1ccc(S(=O)(=O)Nc2ccc(Cl)nn2)cc1)C1=CCOC1=O` (stereo not given in full), the growth was 38.4%. For `COc1ccc(C(=O)/C=C/c2cc3ccccc3[nH]c2=O)cc1` the value was 32.3%; for `Cc1nn(-c2nc3ccccc3[nH]2)c2c1C(c1ccc3c(c1)OCO3)CC(=O)N2` (stereo not given), 21.6%.

`CC1(C)CC(C(=O)OCCCCCCCCCCC[P+](c2ccccc2)(c2ccccc2)c2ccccc2)C(C)(C)N1O` (stereo not given): the growth was -70.1% (active).

For `Nc1cccc(NC(=O)C(=O)Nc2cccc(N)c2)c1`, the growth is 99.8%. Turning to `Cc1ccc(SCN2CCN(c3cccc(Cl)c3)CC2)cc1`, the growth was 101%. Under `CNc1cc2nc3cc(NC)c(C)cc3cc2cc1C` stands 18.2%; under `COc1ccc(-c2cn3c(-c4ccc(OC)cc4)cnc3c(Oc3ccc4c(C)cc(=O)oc4c3)n2)cc1`, 17.7%.

As to `COc1ccc(/C=c2/c(=O)[nH]c3nc4sc(C)c(C)c4c(=O)n23)cc1`, the growth was 91%. Under `CCN(CC)c1ccc(/C=C/C2=[N+](C)c3ccccc3C2(C)C)cc1` stands 5.82% (active). Under `Cc1cc(N/N=C/c2nc(-c3ccc(Cl)cc3)oc2C)c2cc(Br)ccc2n1` stands 80.2%; under `C[C@@H]1CCC2=C(CCC[C@]2(C)C(=O)O)[C@@]1(C)CCc1ccoc1`, 87.4%. Under `CC1CN(Cc2ccco2)C(=S)N(c2ccccc2)C1=O` (stereo not given) stands 86.5%; under `CN1CCN(Cc2ccc(NC(=O)c3cncc(C#Cc4cncc5nccnc45)c3)cc2C(F)(F)F)CC1`, 67.6%. `O=C(CN1CCOCC1)Nc1ccc(Cn2nnc3c2C(=O)c2nnn(Cc4ccc(NC(=O)CN5CCOCC5)cc4)c2C3=O)cc1`: the growth is 5.89% (active). For `COc1cc2c(=O)n(CC3CCCCC3)c3c4cc[nH]c4ncc3c2cc1OC`, the growth is 43.4%.

Regarding `Cc1ccc2cnc(N)c(C#Cc3cncc(C(=O)Nc4ccc(CN5CCN(C)CC5)c(C(F)(F)F)c4)c3)c2c1`, the growth is -71% (active).

For `COc1ccc(OCC(=O)Nc2ccc(-c3nc4ccccc4s3)cc2C)cc1`, the growth was 75.9%. For `O=C1OC2C(I)C3CC2C1C3c1ccccc1` (stereo not given), the growth is 93.8%. Under `COc1cc(NCCCCN=C(N)N)c2ncccc2c1` stands 79.1%.
